Assay outcomes from PubChem BioAssay.
Tb PYK inh – inhibitors of Trypanosoma brucei pyruvate kinase | TbPYK enzyme, Kinase-Glo Plus ATP luminescence, 45 min | Potency, µM (top dose mostly 76.8 µM), most hits filed as inhibitors | 410,000 tested, 0.12% active | AID 624173; active = well fitted curve in the direction sought with a large enough effect; inconclusive = small, poorly fitted or top-dose-only effect, or another doubt; inactive = no such curve, though single readings can be large; an effect the other way counts as inactive or inconclusive; note: nearly all actives have a fitted effect of over 50% in size
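Screened from lowest to highest concentration, compounds were pinned into TbPYK/substrate mixtures, and ADP (130 uM final) was added. Plates sat at room temperature for 45 min prior to Kinase-Glo Plus detection by luminescence.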
NS1 inh – blocks influenza NS1 protein function. Potency, µM (top dose mostly 46.1 µM). 270,000 tested, 0.4% active. AID 2326; note: actives are rising curves; nearly all actives have a fitted effect of over 50% in size
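In this qHTS, NS1 from influenza A is expressed in budding yeast, where it slows growth. Cells are switched from glucose to 2% galactose medium (pH 6.0, -URA), treated with compound, and growth recovery is read at OD600.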
Shiga inhibitor – Shiga toxin inhibition; inhibition, % at 38.7 µM; 290,000 tested, 9.2% active; Vero cells, Shiga toxin protein synthesis inhibition reporter; in the data active = inhibition mostly above about 28%, no sharp cut-off; inactive = mostly below about 43%
SARS PLpro yeast – SARS-CoV PLP inhibition in yeast; S. cerevisiae expressing SARS-CoV PLpro, growth rescue; Potency, µM (top dose mostly 32.9 µM), actives largely listed as activators; 330,000 tested, 0.19% active; note: nearly all actives have a fitted effect of over 55% in size
LmPK inh – inhibitors of Leishmania mexicana pyruvate kinase | Q27686 | purified LmPK, Kinase-Glo ATP luminescence, 1 h | Potency, µM (titrated, usually from 57.5 µM), usual class: inhibitors | 290,000 tested, 0.37% active | AID 1721; active = well fitted curve in the direction sought with a large enough effect; inconclusive = small, poorly fitted or top-dose-only effect, or another doubt; inactive = no such curve, though single readings can be large; an effect the other way counts as inactive or inconclusive
Target sequence (Q27686 whole entry, looked up): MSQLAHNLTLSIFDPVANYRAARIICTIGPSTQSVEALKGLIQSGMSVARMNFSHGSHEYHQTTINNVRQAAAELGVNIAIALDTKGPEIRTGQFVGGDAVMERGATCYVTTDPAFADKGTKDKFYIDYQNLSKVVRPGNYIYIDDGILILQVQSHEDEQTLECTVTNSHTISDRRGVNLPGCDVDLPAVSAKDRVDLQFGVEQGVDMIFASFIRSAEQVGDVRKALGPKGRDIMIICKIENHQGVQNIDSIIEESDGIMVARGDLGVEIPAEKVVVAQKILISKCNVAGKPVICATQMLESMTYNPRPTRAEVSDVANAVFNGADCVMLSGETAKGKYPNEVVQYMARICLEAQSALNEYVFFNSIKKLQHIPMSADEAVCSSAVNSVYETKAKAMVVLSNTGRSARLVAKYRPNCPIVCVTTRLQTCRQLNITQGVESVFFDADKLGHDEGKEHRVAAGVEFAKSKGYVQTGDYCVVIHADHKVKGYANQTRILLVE
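0.1 nM LmPK, 0.5 mM PEP, 0.1 mM ADP; 50 mM imidazole pH 7.2, 7 mM MgCl2, 50 mM KCl; 1 h RT. Kinase-Glo luminescence readout, normalized to no-enzyme (full inhibition) and uninhibited wells.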
Cycloheximide cs – counter-screen hit for Shiga toxin inhibitors, cycloheximide. cell reporter, cycloheximide protein synthesis inhibition counterscreen. max response, %. 300,000 tested, 12% active; in the data active = max response mostly above about 13%, no sharp cut-off; inactive = mostly below about 14%; note: read at 38.3 µM for the half of the compounds with a filed dose
Large screens that a line does not name were inactive. Many of the other results were omitted from the sample, so hits are more common in it than they were. Unless noted, calls come from the whole dose curve.

COc1ccc(C(=O)c2oc3ccccc3c2NC(=O)COc2ccccc2)cc1	none (no result: NS1 inh, Shiga inhibitor, SARS PLpro yeast, LmPK inh, Cycloheximide cs)
O=C(N/N=C/c1ccc2cccc(OCc3ccccc3)c2n1)c1ccc(Cl)cc1	Shiga inhibitor 61, Cycloheximide cs 31
Cc1cc(NC(=O)c2ccc(Cl)cc2Cl)no1	Cycloheximide cs 42.1 (no result: Shiga inhibitor)
O=S(=O)(N/N=C\c1ccccc1O)c1ccc(Cl)cc1	Cycloheximide cs 27
C[C@H](C(=O)O)c1ccc2cc(O)ccc2c1	none (no result: Tb PYK inh, NS1 inh, SARS PLpro yeast, LmPK inh)
COC(=O)C(C)Nc1cccc(Br)c1 (centres undefined)	none
CCCCCC=CCC=CCCCCCCCC(=O)OCC	none (no result: NS1 inh, Shiga inhibitor, SARS PLpro yeast, LmPK inh, Cycloheximide cs)
O=C(N/N=C/c1cccc(OC(=O)c2ccc3c(c2)OCO3)c1)c1cncc(Br)c1	Shiga inhibitor 56, Cycloheximide cs 49
CNc1sc(C(=O)c2ccccc2F)c(N)c1-c1nc2ccccc2s1	Shiga inhibitor 64, Cycloheximide cs 19 (no result: Tb PYK inh)
O=C(Nc1cc(Br)ccc1O)c1cc(-c2ccco2)on1	Shiga inhibitor 59
Clc1ccc2nc(CN3CCCCC3)cn2c1	none
O=C(COC(=O)c1ccccc1Cl)Nc1cccc(S(=O)(=O)N2CCCCC2)c1	none (no result: NS1 inh, Shiga inhibitor, SARS PLpro yeast, LmPK inh, Cycloheximide cs)
CC1C(=O)N(Cc2cn(Cc3ccco3)nn2)CCS(=O)(=O)N1Cc1ccc(-c2ccc(F)cc2Cl)cc1 (centres undefined)	none (no result: NS1 inh, Shiga inhibitor, SARS PLpro yeast, LmPK inh, Cycloheximide cs)
CCCCCC(=O)N/N=C/c1ccccc1[N+](=O)[O-]	Cycloheximide cs 19 (no result: NS1 inh)
CNC(=S)NNC(=O)COc1ccc(C)c(C)c1	SARS PLpro yeast 12.6µM
C/C(=N/N1CCN(c2ccccc2)CC1)c1cccc([N+](=O)[O-])c1	Shiga inhibitor 64, Cycloheximide cs 33 (no result: NS1 inh)
CCOc1ccc(CCNC(=O)COC(=O)CNS(=O)(=O)c2ccc(NC(C)=O)cc2)cc1OCC	none (no result: NS1 inh, Shiga inhibitor, LmPK inh, Cycloheximide cs)
CNC(=O)c1ccc(OC2CSC2)cc1	none (no result: SARS PLpro yeast)
COc1ccc(-c2nn3c(=O)c(C)nnc3s2)cc1	Shiga inhibitor 54
Clc1ccc(Nc2nc(-c3ccncc3)cs2)cc1	none (no result: NS1 inh, Shiga inhibitor, SARS PLpro yeast, LmPK inh, Cycloheximide cs)
CCCc1cc(C(=O)OCC(=O)N2CCN(c3ccc(OC)cc3)CC2)sc1C	none (no result: NS1 inh, Shiga inhibitor, LmPK inh, Cycloheximide cs)
CN1C(=O)C(C(=O)Nc2ccccc2F)c2ccccc21 (centres undefined)	none
CCCNC(=O)C1(C)CCCN(C(=O)c2cccnc2Oc2ccccc2)C1 (centres undefined)	none (no result: NS1 inh, Shiga inhibitor, SARS PLpro yeast, LmPK inh, Cycloheximide cs)
CC(NC(=O)CN(C)S(=O)(=O)c1ccc(Br)s1)c1ccccc1 (centres undefined)	Shiga inhibitor 84, Cycloheximide cs 36
O=C(Nc1ccc2oc(-c3cccc4ccccc34)nc2c1)c1ncn[nH]1	Cycloheximide cs 18
N/C(=N\OC(=O)c1ccc(F)cc1)c1cccc([N+](=O)[O-])c1	Shiga inhibitor 57, Cycloheximide cs 31
Cc1ccc(C(=O)N/N=C/c2cn(Cc3ccccc3)c3ccccc23)cn1	Cycloheximide cs 20
O=C(N/N=C/c1ccsc1)c1ccc2c(c1)OCO2	none (no result: NS1 inh, Shiga inhibitor, LmPK inh, Cycloheximide cs)
O=C(NCCc1c[nH]c2ccccc12)c1ccc([N+](=O)[O-])cc1	Shiga inhibitor 80, Cycloheximide cs 38
CCc1nc2ccc(C(=O)NCCNC(C)=O)cn2c1N(C)Cc1ccc(OC)cc1	none (no result: NS1 inh, Shiga inhibitor, SARS PLpro yeast, LmPK inh, Cycloheximide cs)
COc1cc(CNC(=O)C2CC2)ccc1OCc1ccccc1	Shiga inhibitor 64, Cycloheximide cs 46
O=S(=O)(O)OCC1OC(OC2(COS(=O)(=O)O)OC(COS(=O)(=O)O)C(OS(=O)(=O)O)C2OS(=O)(=O)O)C(OS(=O)(=O)O)C(OS(=O)(=O)O)C1OS(=O)(=O)O (centres undefined)	none (no result: NS1 inh, Shiga inhibitor, SARS PLpro yeast, LmPK inh, Cycloheximide cs)
CC(C)NC(=S)N/N=C/c1cccs1	SARS PLpro yeast inconclusive
Cc1ccc(C)c(C(=O)CSc2nnnn2-c2cccnc2)c1	none
Cc1csc(SCC(=O)Nc2nc3ccccc3s2)n1	Shiga inhibitor 65, Cycloheximide cs 32
Cc1snc(SCc2ccc(Cl)cc2)c1C#N	Cycloheximide cs 11
O=C(CCN1CCOCC1)Nc1ccc2c(c1)CCC2	none
CCOc1ccc2nc(/N=C/c3c(C)[nH]n(-c4ccc(C)cc4)c3=O)sc2c1	LmPK inh 14µM, Cycloheximide cs 33
CC1(C)Cc2ccccc2C(N/N=C/c2cccc(F)c2)=N1	none
CC(=O)Oc1ccc(/C=C2/Oc3ccccc3C2=O)cc1	Shiga inhibitor 49, Cycloheximide cs 32
